In the library only some 3.3% were active in any assay of this set; here they are far more common.
Statin myotox sup – protects C2C12 myotubes from simvastatin toxicity; 330,000 tested, 0.78% active; rescue of ATP level, % at 7.49 µM; ATP luminescence, 48 h; scaled: DMSO 0, geranylgeraniol control 100;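 active = mean ATP rescue above about 67%, or every replicate alone reaching that limit, limit read from the data, passing the limit was not always enough; inconclusive = no clear call, values can overlap the other calls; inactive = mean under the limit and some replicate under it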;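 note: myotubes were challenged with 10 µM simvastatin during compound exposure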
FXN GAA850 act – frataxin GAA850 promoter activation. 360,000 tested, 0.56% active. AID 540364. HEK293 lucGAA850 FXN promoter luciferase reporter, 24 h; percent of 10 µM SAHA response. activation, % at 6 µM;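 active = activation above the average of all compounds screened plus 3 SD, cutoff fixed separately per campaign, cut at about 7.5% in these data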
MITF act – MITF TRPM1 promoter activation in melanoma cells | SK-MEL-5 TRPM1-promoter luciferase, 24 h; % of positive control, neutral wells = 0 | activation, % at 12.5 µM | 300,000 tested, 0.75% active;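 active = mean activation of at least 80% with every replicate also reaching 80%; inconclusive = mean reaches 80% but some replicate falls short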
esBAF inh – inhibitors of esBAF chromatin remodeling in mouse ES cells. AID 602393. Bmi1-luciferase knock-in reporter, 24 h; 100% = twice the neutral-well signal. reporter increase, % at 12.5 µM. 350,000 tested, 2% active; in the data active = activation above about 40%; inconclusive = no clear call, values can overlap the other calls;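 note: a rise in the Bmi1 reporter signal indicates esBAF inhibition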
Wnt bcat act – activators of Wnt/beta-catenin signaling; Wnt/beta-catenin reporter cell assay, activator, plate reader; activation, % at 9.35 µM; 300,000 tested, 1.2% active; AID 743398; in the data active = activation above about 30%, passing the limit was not always enough; inconclusive = no clear call, values can overlap the other calls
GAA30 FXN cntr – activates GAA30 frataxin promoter, counter-screen for GAA850 activators; shares compounds with FXN GAA850 act; HEK293 lucGAA30 FXN promoter luciferase, 24 h; DMSO = 0%, 5 µM ipriflavone = 100%; activation, % at 6 µM; 1,900 tested, 66% active;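 active = mean activation above the mean of solvent-only control wells plus 3 SD, cut at about 22% in these data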;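 note: counterscreen of GAA850 promoter hits where activity marks nonselective or luminescence artifacts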
GAA850 confirm – confirmation of GAA850 frataxin (FXN) promoter activators. shares compounds with FXN GAA850 act. HEK293 lucGAA850 FXN promoter luciferase reporter, 24 h; 100% = activation by SAHA. activation, % at 6 µM. 1,900 tested, 86% active;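 active = mean activation above a set limit taken from the primary screen, cut at about 8% in these data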
Hits are given with their value; . = inactive; ? = inconclusive; / = no result shown.

SMILES	Statin myotox sup	FXN GAA850 act	MITF act	esBAF inh	Wnt bcat act	GAA30 FXN cntr	GAA850 confirm
CC(C)NC(=O)N1C[C@@H]2[C@H](c3ccccc31)[C@@H](CO)N2C(=O)Nc1ccccc1	.	/	/	.	/	/	/
CC(=NNC(=S)Nc1ccccc1)c1ccccn1	/	.	/	/	.	/	/
Nc1nc(Nc2ccccc2)nc(N2CCCC2)c1[N+](=O)[O-]	.	11	.	50	.	75	39
CC(=O)N1CCN(c2ccc(NC(=O)c3ccc([N+](=O)[O-])o3)cc2Cl)CC1	.	7.7	/	.	.	41	28
CCOC(=O)c1c(CSc2ccccc2)oc2cc(Br)c(O)c(CN(C)C)c12	.	8.2	.	.	.	.	9.7
Cc1ccc2c(c1)[C@H]1[C@H](CO2)[C@H](c2ccccc2)[C@]2(C)C(=O)N(Cc3ccccc3)CC(=O)N12	.	9.0	.	.	.	.	11
CCOc1ccc(Nc2ncnc3c2cnn3-c2ccccc2)cc1	.	13	.	.	.	67	21
O=C(CCN1CCCCC1)N[C@@H]1CC[C@H](CCn2cc(-c3ccc(F)cc3)nn2)O[C@H]1CO	.	/	/	.	/	/	/
COc1ccc(-c2sc3ccc(N4CCOCC4)cc3c2-c2ccc(O)cc2)cc1	.	.	.	.	.	/	/
C[C@@H]1CN([C@@H](C)CO)C(=O)Cc2cc(N(C)C)ccc2O[C@@H]1CN(C)C(=O)Nc1ccc(C(F)(F)F)cc1	.	/	/	.	/	/	/
O=C(CSc1ccccc1)Nc1nccs1	/	.	.	/	.	/	/
O=[N+]([O-])c1ccc(-c2cn3ccccc3n2)cc1	/	9.2	/	/	35	108	50
CO[C@H]1CN(C)C(=O)c2ccc(NC(C)=O)cc2OC[C@@H](C)N(CC2CCCCC2)C[C@H]1C	.	/	/	.	/	/	/
Nn1cnc2c(ncn2C2OC(CO)C(O)C2O)c1=O (stereo not given)	.	13	/	.	.	.	.
COc1ccc(-c2csc(-c3ccc(O)cc3)n2)cc1	/	.	.	/	.	/	/
Nc1nnc(SCc2ccc(F)cc2Cl)s1	.	.	.	.	.	/	/
Cc1cccc(-c2nc(CN3CCCC(C(=O)NC4CCCC4)C3)c(C)o2)c1 (stereo not given)	.	8.0	/	.	/	.	.
Cc1ccc2nc(/C(C#N)=C\c3ccc([N+](=O)[O-])o3)[nH]c2c1	.	8.1	.	.	/	.	.
COc1ccc2c(c1)[C@H]1[C@H](CO2)[C@H](c2ccccc2)[C@]2(C)C(=O)N(Cc3ccc(C)cc3)CC(=O)N12	.	13	.	.	/	.	9.0
CCCNC(=O)C[C@@H]1C[C@@H]2c3cc(NS(C)(=O)=O)ccc3O[C@@H]2[C@@H](CO)O1	.	/	/	.	/	/	/
CC(=O)c1cnc2cc(-c3ccc(C)cc3)nn2c1C	.	11	?	.	/	128	42
Cc1cccc(C(=O)Nc2ccc(C(=O)/C=C/c3ccncc3)cc2)c1	.	16.6	.	.	.	.	27.3
O=C(C[C@H]1C=C[C@H](NC(=O)c2ccncc2)[C@H](CO)O1)NCCc1ccncc1	.	/	/	.	/	/	/
Cc1cccc(Nc2nc(N)c(C#N)c(CC#N)c2C#N)c1	/	8.2	.	/	.	27.2	17.2
COc1ccc(-c2cnc3c(c2)C(=O)N([C@H](C)CO)C[C@H](C)[C@H](CN(C)Cc2ccc(F)cc2)O3)cc1	.	/	/	.	/	/	/
SMILES	Statin myotox sup	FXN GAA850 act	MITF act	esBAF inh	Wnt bcat act	GAA30 FXN cntr	GAA850 confirm
O=C(Cn1cc(SCc2ccccc2Cl)c2ccccc21)N1CCOCC1	.	9.9	.	82	/	133	43
Nc1ncnc2c1ncn2C1OC(C(=O)NC2CC2)C(O)C1O (stereo not given)	.	9.7	.	.	.	26	15
CCCC(=O)n1nc(-c2ccc(Cl)cc2)nc1SC	.	.	.	.	/	/	/
CC1CCCCN1C(=O)c1ccc(C(=O)N2CCCCC2C)cc1 (stereo not given)	.	.	.	.	/	/	/
COc1ccc(NC(=O)Nc2ccc3c(c2)CC(=O)N([C@H](C)CO)C[C@@H](C)[C@H](CN(C)S(=O)(=O)c2cccs2)O3)cc1	.	/	/	.	/	/	/
CCC(=O)N1[C@H](C(=O)NC2CCC2)[C@@H](CO)[C@@H]2Cn3c(ccc(-c4ccc(F)cc4)c3=O)[C@@H]21	.	/	/	.	/	/	/
COc1ccccc1Cn1c(CCCO)nc2ccccc21	.	.	.	.	/	/	/
CC(=NNC(=S)Nc1ccccc1Cl)c1ccccn1	/	14	.	/	.	.	25
CC(C)=CC(=O)NCCc1ccccc1	.	15	.	.	/	75	20
C[C@H]1CN([C@@H](C)CO)C(=O)c2cccc(NC(=O)Nc3ccc4c(c3)OCO4)c2O[C@@H]1CN(C)C	.	/	/	.	/	/	/
Cc1ccc(-c2nn(-c3ccccc3)cc2/C=N/NS(=O)(=O)c2ccccc2)cc1	/	8.4	.	/	/	81	23
Cc1ccc(COc2ccccc2C(=S)N2CCCC2)cc1	.	8.1	.	55	.	51	23
Cc1ccccc1CS(=O)(=O)c1nnc([C@H](Cc2ccccc2)NC(=O)OC(C)(C)C)o1	.	12.3	.	.	.	.	.
C[C@@H]1CN([C@@H](C)CO)C(=O)c2cc(NC(=O)CCCN(C)C)ccc2O[C@H]1CN(C)C(=O)NC1CCCCC1	.	/	/	.	/	/	/
NS(=O)(=O)c1ccc(NC(=O)c2ccc(OCC3CCCO3)cc2)cc1 (stereo not given)	.	.	.	.	.	/	/
CCCNC(=O)Nc1ccc2c(c1)OC[C@H](C)N(CCC(F)(F)F)C[C@H](C)[C@H](OC)CN(C)C2=O	.	/	/	.	/	/	/
C[C@@H]1CN([C@@H](C)CO)C(=O)c2cc(-c3cccc(C(=O)N(C)C)c3)cnc2O[C@@H]1CN(C)S(=O)(=O)c1ccccc1	.	/	/	.	/	/	/
Cc1sc2nc3c4ccccc4c(NCc4ccco4)nn3c(=O)c2c1C	/	10	85	/	/	105	30
COc1ccc(-c2noc(-c3ccccc3Cl)n2)cc1OC	.	8.6	86	?	.	112	40
C[C@@H]1CN([C@@H](C)CO)S(=O)(=O)c2ccc(/C=C/c3ccccc3)cc2O[C@H]1CN(C)C(=O)c1ccccc1	.	/	/	.	/	/	/
CC1(c2ccccn2)Nc2ccccc2-c2nc3ccccc3n21 (stereo not given)	.	.	.	.	.	/	/
COc1cc(CNc2ccc3[nH]c(=O)[nH]c3c2)ccc1OCc1ccccc1Cl	.	7.9	.	.	.	36	20
O=C(CN1CCOCC1)N[C@H]1CC[C@H](CCNS(=O)(=O)c2ccccc2F)O[C@@H]1CO	.	/	/	.	/	/	/

High-throughput results as filed in PubChem.
